According to PubChem BioAssay (EPA / NIEHS):
Results filed as inconclusive are left out. Active and inactive are the calls of the source. Rule for the calls: active = hit-call score of the fitted dose curve at least 0.9, where 1 is the maximum; inconclusive = response in the unintended direction; inactive = score below 0.9.

How the values were obtained:
[1] = target: Cellular tumor antigen p53 (Homo sapiens) (UniProt P04637); experiment: TOX21_p53_BLA_p3_ratio: Tox21 HCT-116 p53 Agonism Beta-lactamase Assay, Ratio, Phase 3 (AID 2283596)
Cellular tumor antigen p53 (Homo sapiens), sequence (P04637 whole entry, looked up): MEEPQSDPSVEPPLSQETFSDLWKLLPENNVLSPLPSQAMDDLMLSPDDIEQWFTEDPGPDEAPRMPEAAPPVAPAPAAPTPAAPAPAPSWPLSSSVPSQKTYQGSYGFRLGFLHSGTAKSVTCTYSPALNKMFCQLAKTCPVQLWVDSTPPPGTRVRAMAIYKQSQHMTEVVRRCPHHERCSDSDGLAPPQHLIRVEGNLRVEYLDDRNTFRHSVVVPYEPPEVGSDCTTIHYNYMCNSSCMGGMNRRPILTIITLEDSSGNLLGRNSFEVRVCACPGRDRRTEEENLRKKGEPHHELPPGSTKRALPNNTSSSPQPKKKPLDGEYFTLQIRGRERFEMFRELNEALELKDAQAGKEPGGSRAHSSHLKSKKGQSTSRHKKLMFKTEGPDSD
Procedure, shortened: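 HCT116 p53-bla cells (4000/well) given compound in DMSO (217-fold dilution) after 5 h, incubated 16 h at 37C. CCF4-AM substrate 2 h at room temperature; 460/530 nm emission ratio, gain fitted against DMSO.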

[2] = TOX21_p53_BLA_p4_viability: Viability Assessment in the Tox21 HCT-116 p53 Agonism Beta-lactamase Assay, Phase 4 (AID 2283597);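 note: hits lower the luminescence signal meaning cytotoxicity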
Procedure, shortened: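 HCT-116 p53-bla cells, 4000/well, dosed after 5 h attachment and incubated 16 h at 37 °C, 5% CO2. Viability from CellTiter-Glo ATP luminescence after 30 min at room temperature, taken after the beta-lactamase read; loss of signal indicates cytotoxicity.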

[3] = target: Cellular tumor antigen p53 (Homo sapiens) (UniProt P04637); experiment: TOX21_p53_BLA_p5_ratio: Tox21 HCT-116 p53 Agonism Beta-lactamase Assay, Ratio, Phase 5 (AID 2283599)
Procedure, shortened: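 HCT-116 cells carrying a p53-inducible beta-lactamase reporter were seeded at 4000 cells/well and dosed after 5 h with compound in DMSO (217-fold dilution). After 16 h at 37C, CCF4-AM substrate was added for 2 h, and the 460/530 nm emission ratio was scored as gain-of-signal versus DMSO.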

[4] = TOX21_p53_BLA_p5_viability: Viability Assessment in the Tox21 HCT-116 p53 Agonism Beta-lactamase Assay, Phase 5 (AID 2283600)
Procedure, shortened: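 HCT-116 p53 beta-lactamase reporter cells, 4000/well, were exposed to compound (pin transfer, 217-fold dilution) for 16 hours at 37C. Cellular ATP was read by CellTiter-Glo luminescence after 30 min at room temperature.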

[5] = target: Cellular tumor antigen p53 (Homo sapiens) (UniProt P04637); experiment: TOX21_p53_BLA_p4_ratio: Tox21 HCT-116 p53 Agonism Beta-lactamase Assay, Ratio, Phase 4 (AID 2283601)
Procedure, shortened: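 HCT116 cells carrying an inducible beta-lactamase reporter were plated at 4000 cells/well, rested 5 h, then exposed to compounds in DMSO (217-fold dilution) for 16 h at 37C. CCF4-AM substrate was loaded 2 h at room temperature; 460/530 nm emission ratio scored gain-of-signal versus DMSO.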

[6] = Tanguay_ZF_120hpf_YSE_legacy: (Legacy) Oregon State University Tanguay Lab 120 Hour Post-fertilization zebrafish Assay for Yolk Sac Edema (AID 2283634);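 for AC50: actives raise the incidence of yolk sac edema above the DMSO baseline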
Procedure, shortened: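 Dechorionated Tropical 5D wild-type zebrafish embryos were exposed statically, one per well, from 6 to 120 hpf at 28C in 0.64% DMSO. Yolk sac edema was scored present/absent by brightfield at 120 hpf, and dead embryos were excluded.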

[7] = Tanguay_ZF_120hpf_AXIS_legacy: (Legacy) Oregon State University Tanguay Lab 120 Hour Post-fertilization zebrafish Assay for Body Axis Malformation (AID 2283635);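 for AC50: potency for an increased fraction of larvae scored with body axis malformation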
Procedure, shortened: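 Dechorionated wild-type Tropical 5D zebrafish embryos, one per well, statically exposed from 6 hpf to 120 hpf at 28C in 0.64% DMSO final. Body axis malformation scored present/absent by brightfield microscopy at 120 hpf; dead embryos excluded.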

[8] = Tanguay_ZF_120hpf_EYE_legacy: (Legacy) Oregon State University Tanguay Lab 120 Hour Post-fertilization zebrafish Assay for Eye Malformation (AID 2283636);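 note: binary presence or absence of eye malformation scored by brightfield in 120 hpf larvae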
Procedure, shortened: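 Dechorionated wild-type Tropical 5D zebrafish embryos were exposed statically from 6 hpf, one per well, to 120 hpf at 28C in sealed, foil-covered plates with 0.64% DMSO. Eye malformation was scored present/absent by brightfield microscopy against DMSO controls.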

[9] = Tanguay_ZF_120hpf_SNOU_legacy: (Legacy) Oregon State University Tanguay Lab 120 Hour Post-fertilization zebrafish Assay for Snout Malformation (AID 2283637)
Procedure, shortened: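 Tropical 5D wild-type zebrafish embryos, dechorionated with pronase at 4 hpf, were exposed singly from 6 hpf to 120 hpf statically at 28C in 0.64% DMSO. Snout malformation was scored present/absent by brightfield microscopy, fitted against DMSO.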

[10] = Tanguay_ZF_120hpf_JAW_legacy: (Legacy) Oregon State University Tanguay Lab 120 Hour Post-fertilization zebrafish Assay for Jaw Malformation (AID 2283638);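 for AC50: active means more embryos with jaw malformation than DMSO controls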
Procedure, shortened: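 Dechorionated Tropical 5D wild-type zebrafish embryos, one per well, exposed statically from 6 hpf to 120 hpf at 28C in 0.64% DMSO. Jaw malformation was scored by brightfield microscopy as present or absent. It was not scored in dead embryos.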

[11] = Tanguay_ZF_120hpf_OTIC_legacy: (Legacy) Oregon State University Tanguay Lab 120 Hour Post-fertilization zebrafish Assay for Otic Vesicle Malformation (AID 2283639)
Procedure, shortened: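 Otic vesicle malformation is read as a yes/no morphology call at 120 hpf. Exposure is static at 28C with 0.64% (vol/vol) DMSO; embryos that die are excluded from non-mortality endpoints.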

[12] = Tanguay_ZF_120hpf_PE_legacy: (Legacy) Oregon State University Tanguay Lab 120 Hour Post-fertilization zebrafish Assay for Pericardial Edema (AID 2283640);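 for AC50: potency for increased incidence of pericardial edema versus DMSO baseline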
Procedure, shortened: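 Tropical 5D wild-type zebrafish embryos were statically exposed until 120 hpf at 28C, with 0.64% DMSO final. Pericardial edema was scored by brightfield as present or absent; endpoints were not scored in dead embryos.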

[13] = Tanguay_ZF_120hpf_BRAI_legacy: (Legacy) Oregon State University Tanguay Lab 120 Hour Post-fertilization zebrafish Assay for Brain Malformation (AID 2283641)
Procedure, shortened: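 Tropical 5D wild-type zebrafish embryos exposed statically until 120 hpf at 28C, 0.64% DMSO final, sealed and dark. Brain malformation scored present/absent by brightfield at 120 hpf; dead embryos excluded. Trimethyltin chloride 5uM positive control.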

[14] = Tanguay_ZF_120hpf_SOMI_legacy: (Legacy) Oregon State University Tanguay Lab 120 Hour Post-fertilization zebrafish Assay for Somite Malformation (AID 2283647)
Procedure, shortened: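 Dechorionated Tropical 5D wild-type zebrafish embryos, one per well from 6 hpf, statically exposed at 28C to 120 hpf in 0.64% DMSO; somite malformation scored present/absent by brightfield; trimethyltin 5 uM positive control; dead embryos not scored.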

[15] = Tanguay_ZF_120hpf_PFIN_legacy: (Legacy) Oregon State University Tanguay Lab 120 Hour Post-fertilization zebrafish Assay for Pectoral Fin Malformation (AID 2283648);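 note: each larva judged yes or no for fin defect by brightfield with dead larvae skipped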
Procedure, shortened: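 Tropical 5D wild-type embryos, dechorionated with pronase at 4 hpf, were placed singly in wells at 6 hpf and statically exposed until 120 hpf at 28C, sealed and dark, with 0.64% (vol/vol) final DMSO; pectoral fin malformation scored present/absent.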

[16] = Tanguay_ZF_120hpf_PIG_legacy: (Legacy) Oregon State University Tanguay Lab 120 Hour Post-fertilization zebrafish Assay for Pigmentation Malformation (AID 2283650)
Procedure, shortened: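 Tropical 5D wild-type zebrafish embryos, dechorionated with pronase at 4 hpf, were exposed singly from 6 hpf to 120 hpf statically at 28C in sealed, dark plates with 0.64% DMSO; pigmentation scored present/absent by brightfield microscopy, fitted against DMSO.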

[17] = Tanguay_ZF_120hpf_CIRC_legacy: (Legacy) Oregon State University Tanguay Lab 120 Hour Post-fertilization zebrafish Assay for Circulatory Malformation (AID 2283651)
Procedure, shortened: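 Using wild-type Tropical 5D zebrafish, we exposed dechorionated embryos from 6 to 120 hpf in embryo medium with 0.64% DMSO. Circulatory defects were scored as present or absent; 5uM trimethyltin chloride served as positive control.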

[18] = Tanguay_ZF_120hpf_MORT_legacy: (Legacy) Oregon State University Tanguay Lab 120 Hour Post-fertilization zebrafish Assay for Mortality (AID 2283633)
Procedure, shortened: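 Dechorionated Tropical 5D wild-type zebrafish embryos, one per well from 6 hpf, static exposure in 0.64% DMSO at 28C until 120 hpf. Mortality scored as binary by brightfield microscopy at 24 and 120 hpf.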

Measured: AC50

CCCC1COC(Cn2cncn2)(c2ccc(Cl)cc2Cl)O1 (configuration not stated)
inactive: [1] | [2] | [3] | [4] | [5] | [7] | [11] | [14] | [15] | [16] | [17]
active: [6] 33.9 µM | [8] 26.9 µM | [9] 25.2 µM | [10] 25.2 µM | [12] 30.4 µM | [13] 30.2 µM

CCON=C(CC)C1=C(O)CC(c2c(C)cc(C)cc2C)CC1=O (configuration not stated)
inactive: [1] | [2] | [3] | [4] | [5] | [6] | [7] | [8] | [9] | [10] | [11] | [12] | [13] | [14] | [15] | [16]

CCOC(=O)C(Cl)Cc1cc(-n2nc(C)n(C(F)F)c2=O)c(F)cc1Cl (configuration not stated)
active: [6] 1.27 µM | [7] 4.23 µM | [8] 1.7 µM | [9] 4.26 µM | [10] 5.22 µM | [11] 1.82 µM | [12] 2.58 µM | [13] 2.91 µM | [14] 2.22 µM | [15] 2.19 µM | [16] 1.88 µM
inactive: [2] | [4] | [5] | [18] | [17]

COc1nc(NC(C)C)nc(NC(C)C)n1
inactive: [1] | [3] | [5] | [6] | [7] | [8] | [9] | [10] | [11] | [12] | [13] | [14] | [15] | [16] | [17]

O=C(Nc1ccccc1)Nc1ccnc(Cl)c1
inactive: [2] | [3] | [4] | [6] | [7] | [10] | [11] | [13] | [14] | [16] | [17]
active: [1] 46.1 µM | [5] 41 µM | [12] 50.5 µM

COC(=O)C=C(C)OP(=O)(OC)OC
inactive: [3] | [4] | [5] | [6] | [7] | [8] | [9] | [10] | [12] | [13] | [14] | [15] | [16] | [17]
